Laboratory results taken from ChEMBL document CHEMBL1157539, “Thousands of chemical starting points for antimalarial lead identification” (Nature, 2010).

Legend:
Format in all cases: functional
Plasmodium falciparum [1] = experiment: GSK_TCMDC: Inhibition of Plasmodium falciparum 3D7 in whole red blood cells, using parasite LDH activity as an index of growth. Test compounds present at 2uM
Plasmodium falciparum [2] = experiment: GSK_TCMDC: Inhibition of Plasmodium falciparum Dd2 in whole red blood cells, using parasite LDH activity as an index of growth. Test compounds present at 2uM
HepG2 = experiment: GSK_TCMDC: Percent inhibition of human HepG2 cell line. Test compounds present at 10uM.

Row | Structure (SMILES) | Inhibition (Plasmodium falciparum [1]) [%] | Inhibition (Plasmodium falciparum [2]) [%] | Inhibition (HepG2) [%]
1 | COc1cccc(C2CCN(CCN3CCC(NC(=O)c4ccc(-c5ccc(Cl)cc5)cc4)CC3)CC2)c1 | 93 | 42 | 31
2 | CN1CCN(CC(=O)Nc2ccc(-c3ccc(-c4nc5cc(C(F)(F)F)ccc5[nH]4)s3)cc2)CC1 | 100 | 73 | 84
3 | COc1ccc(NC(=O)Nc2nc3ccccc3s2)cc1N1CCN(C)CC1 | 95 | 22 | 6
4 | Cc1ccc(-c2cc(C(=O)Nc3ccc(S(=O)(=O)N(C)Cc4ccccc4)cc3)[nH]n2)c(O)c1 | 99 | 67 | 34
5 | Cc1cccc2nc(-c3ccc(-c4cccc(NC(=O)NCc5cccc(F)c5)c4)s3)[nH]c12 | 88 | 8 | 24
6 | Cc1cc(Nc2ccc(O)cc2)nc2cccc(O)c12 | 99 | 28 | 22
7 | Oc1ccc(C=NNC(S)=Nc2cccc3ccccc23)c(O)c1 | 89 | 72 | 8
8 | COc1cc(Nc2nccc(N3CCC(NC(=O)c4cccc(C#N)c4)C3)n2)cc(OC)c1OC (centres undefined) | 91 | 76 | 13
9 | CO.Cc1nc(N)nc(N)c1OCc1cccc2c1ccc1ccccc12.Cl | 95 | 16 | 54
10 | CC(C)c1sc(N2CCN(C)CC2)nc1C(=O)Nc1ccc(F)cc1C(F)(F)F.O=C(O)C(F)(F)F | 100 | 99 | 3
11 | Cc1[nH]cnc1Cc1ccc2c(c1O)c1ccccc1n2C | 90 | 16 | 9
12 | OCc1ccc(-c2cncc(Nc3cccc(Cl)c3)c2)cc1 | 95 | 100 | 4
13 | Cl.c1cc2[nH]c(CCCCCc3nc4cc(C5=N[C@@H]6CCCC[C@@H]6N5)ccc4[nH]3)nc2cc1C1=N[C@@H]2CCCC[C@@H]2N1 | 96 | 98 | 8
14 | Cn1cncc1C(=O)Nc1cccc(-c2ccc(-c3nc4cc(F)ccc4[nH]3)s2)c1 | 99 | 27 | 0
15 | COc1cccc(Nc2nc(Nc3cccc(C#N)c3)cc(C(F)(F)F)n2)c1 | 99 | 45 | 15
16 | Cc1cc(NC(=O)NCCN2CCC(NC(=O)c3ccc(F)cc3)CC2)c2ccccc2n1 | 99 | 76 | 0
17 | Cc1cnc(-c2ccc(NC(=O)c3coc4ccc(N5CC(C)N(C)C(C)C5)cc34)cc2)o1.Cl (centres undefined) | 96 | 39 | 18
18 | O=C(NCCNc1noc(-c2sccc2Br)n1)c1ccc(Cl)cc1 | 93 | 1 | 0
19 | CCCCCN1CCCC1CNS(=O)(=O)c1cccc(C(=O)Nc2cccc(C#N)c2)c1.O=C(O)C(F)(F)F (centres undefined) | 90 | 7 | 19
20 | O=C(/C=C/c1ccc(Cl)cc1)NCCCCCN1CCC(C(=O)Nc2cccc(Cl)c2)CC1 | 97 | 0 | 22
21 | OCCN1CCN(C(=S)NC2CCCCC2)CC1 | 93 | 0 | 49

Row | Structure (SMILES) | Inhibition (Plasmodium falciparum [1]) [%] | Inhibition (Plasmodium falciparum [2]) [%] | Inhibition (HepG2) [%]
22 | O=C(Nc1ccc(N2CCCCC2)c(Cl)c1)c1nc[nH]n1 | 93 | 93 | 0
23 | Nc1nccc2ccc(-c3ccnc(NCc4cccnc4)n3)cc12 | 100 | 95 | 11
24 | O=C(Nc1ccc(OC2CCN(Cc3ccc(F)cc3)CC2)c(Cl)c1)c1ccccc1.O=C(O)C(F)(F)F | 90 | 89 | 16
25 | COc1ccc(Nc2ccnc3cc(Cl)ccc23)cc1OC | 100 | 91 | 36
26 | CC(=O)c1cccc2c(NC(=O)Nc3ccc4nccc(N5CCN(C)CC5)c4c3)cccc12.Cl | 99 | 94 | 13
27 | COC(=O)c1ccc(NC(=O)Nc2cccc(CCNCc3ccccc3)c2)cc1.O=C(O)C(F)(F)F | 96 | 10 | 2
28 | O=C(NC1CCCCN(Cc2ccc3c(c2)OCCO3)C1)c1cc(-c2ccccc2F)cs1.O=C(O)C(F)(F)F (centres undefined) | 92 | 19 | 8
29 | CC(C)(C)c1ccc(CNC(=O)COc2ccc(-c3nnc(-c4cccc([N+](=O)[O-])c4)o3)cc2[N+](=O)[O-])cc1 | 93 | 25 | 10
30 | O=C(Nc1ccc(-c2nc3ccccc3[nH]2)cc1)C1CCN(Cc2cccc(F)c2F)CC1 | 97 | 51 | 23
31 | C[C@H](NC(=O)c1c(CN2CCC(N3CCCCC3)CC2)c(-c2ccccc2)nc2cc(O)ccc12)C1CCCCC1 | 99 | 72 | 77
32 | O=C(O)C(F)(F)F.Oc1ccc(CCNc2nc(NCCCOc3ccccc3-c3ccc(F)cc3)nc(N3CCNCC3)n2)cc1 | 85 | 8 | 30
33 | CC(C)c1ccc(NC(=O)NC2CCN(CCCCCNC(=O)/C=C/c3ccc(Cl)c(Cl)c3)CC2)cc1 | 100 | 19 | 0
34 | CC(C)CNC(=O)c1cncc(-c2cccc(CNC3Cc4ccccc4C3)c2)c1.O=C(O)C(F)(F)F | 100 | 19 | 4
35 | N#Cc1ccc(N[C@@H](CC2CCCCC2)C(=O)NCc2cc(Cl)cc(Cl)c2)c2ccccc12.O=C(O)C(F)(F)F | 94 | 88 | 34
36 | CC(C)CN1CCCN(Cc2cccc(NC(=O)c3ccc(-c4ccccc4)cc3)c2)CC1.O=C(O)C(F)(F)F | 99 | 24 | 30
37 | COc1ccc(-n2ccnc2SCC(=O)Nc2cc(C(F)(F)F)ccc2Cl)c(OC)c1 | 98 | 76 | 0
38 | CCN(CC)CCCC(C)Nc1ccnc2ccc(OC)cc12.Cl.O (centres undefined) | 100 | 0 | 7
39 | CC(=O)Nc1ccc(Nc2ncc([N+](=O)[O-])c(Nc3ccccc3C(N)=O)n2)cc1.Cl | 98 | 97 | 42
40 | COc1ccccc1C1CCN(C2CCC(NC(=O)/C=C/c3cc(F)c(F)cc3F)CC2)CC1 (centres undefined) | 85 | 0 | 39
41 | Cc1ccc(-c2ccc(Cl)cc2Oc2cnc(N)nc2N)o1 | 100 | 3 | 15
42 | COc1cc2nc(C)nc(Nc3ccc4c(ccn4Cc4ccccc4)c3)c2cc1OC.Cl | 100 | 99 | 2

Row | Structure (SMILES) | Inhibition (Plasmodium falciparum [1]) [%] | Inhibition (Plasmodium falciparum [2]) [%] | Inhibition (HepG2) [%]
43 | Cc1cc(N2CCCCC2)nc2ccc(NC(=O)c3cncc(Br)c3)cc12 | 100 | 86 | 0
44 | O=c1[nH]c2c(cc1CNC1CCCCC1)c(-c1ccc(F)cc1)nn2-c1ccccc1 | 99 | 88 | 8
45 | CC(C)Nc1nc(NCCc2c[nH]cn2)nc(NCc2ccc(Cl)c(Cl)c2)n1 | 88 | 0 | 0
46 | COc1ccc2ncc(F)c(CCN3CC[C@H](NCc4cc5c(s4)CCCN5)[C@H](O)C3)c2n1.Cl | 96 | 16 | 2
47 | Cl.O=c1cc(NCCCNC2CCOc3c(Cl)cc(Cl)cc32)[nH]c2ccccc12 (centres undefined) | 100 | 88 | 0
48 | O=C(Nc1ccc(OC2CCN(Cc3ccccc3)C2)c(Cl)c1)c1cccs1.O=C(O)C(F)(F)F (centres undefined) | 97 | 96 | 13
49 | COc1cc(F)c2ncc(Cl)c(CCN3CCC(NCc4ccc5c(n4)NC(=O)CS5)CC3)c2c1.Cl | 99 | 41 | 18
50 | CC(C)NCc1ccc(-c2ccc(NC(=O)c3ccc(Cl)cc3)cc2)cc1.O=C(O)C(F)(F)F | 90 | 8 | 60
51 | Cc1cccc2nc(-c3ccc(-c4cccc(NC(=O)C(C)CN(C)C)c4)cc3)[nH]c12 (centres undefined) | 99 | 61 | 20
52 | Cl.Nc1nc(Nc2cccc(O)c2)nc2ccccc12 | 96 | 79 | 25
53 | COCn1ccc2c3c(N)nc(N)nc3ccc21 | 88 | 1 | 63
54 | c1ccc(-n2cncn2)cc1 | 93 | 96 | 0
55 | C=CCOC(=O)N1CCC(CNCc2cccc(-c3ccc(-c4nc5cc(C(F)(F)F)ccc5[nH]4)cc3)c2)C1.O=C(O)C(F)(F)F (centres undefined) | 100 | 96 | 28
56 | CCOC(=O)c1c(C)n(-c2ccccc2)c2ccc(O)cc12 | 100 | 87 | 0
57 | O=C(/C=C/c1ccc(Cl)c(Cl)c1)NCCCCCN1CCC(CCNC(=O)/C=C/c2ccc(Cl)c(Cl)c2)CC1 | 100 | 56 | 68
58 | O=C(CN1CCN(C(=O)c2ccco2)CC1)Nc1ccc(Br)cc1Cl | 88 | 79 | 10
59 | CCOC(=O)c1ccc(NC(=O)Nc2ccc(-c3cccc(-c4nc5cc(F)ccc5[nH]4)c3)cc2)cc1 | 100 | 100 | 98
60 | Cl.N#Cc1ccc2c(c1)CCN(CCC1CCC(NC(=O)/C=C/c3cnc4ccccc4c3)CC1)CC2 (centres undefined) | 87 | 21 | 22
61 | O=C(Nc1cc(F)cc(F)c1)N1CCOC(CCN2CCC(c3ccccc3)CC2)(c2ccc(Cl)c(Cl)c2)C1 (centres undefined) | 91 | 69 | 31
62 | Cc1ccc(C)c(Sc2ccc(NC(=O)CN3CCN(C(=O)c4ccco4)CC3)cc2)c1 | 96 | 93 | 28
63 | Cc1cc(N[C@@H](Cc2ccccc2)C(=O)NCCc2ccccc2)nc(NCCOc2ccccc2)n1.O=C(O)C(F)(F)F | 95 | 14 | 10
